The panel holds about 83,000 compounds, 20% with a hit somewhere; the sample as a whole holds those more often.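 A percent growth of 40 corresponds to 60% growth inhibition; 0 means no net growth; -100 means all cells died. Active threshold: below 10.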 A number with no mark means an inactive call. Calls of active or inactive are those of the source.
Tested on: MDA-MB-231 breast
Assay: NCI-60 one-dose screen, 48 h (100 = growth as untreated, 0 = no growth, -100 = all killed)
Conditions: 10 µM unless noted

| SMILES | growth |
| --- | --- |
| COc1ccc(C2=CC(c3ccc(Oc4ccnc5cc(Cl)ccc45)c(OC)c3)c3c(nc(OC)[nH]c3=O)N2)cc1 (centres undefined) | 75.2% |
| COc1ccccc1CNCCCN1C(=O)c2ccc3c4c(ccc(c24)C1=O)C(=O)N(CCCNCCCCNCCCCN)C3=O | 8.05% (active) |
| Cc1cc(C)c(S(=O)(=O)N2CCN(c3cc4c(cc3F)c(=O)c(C(=O)O)cn4C3CC3)CC2)c(C)c1 | 84.6% |
| COc1ccc(C(=O)/C=C/c2cc(C(=O)c3cc(OC)c(OC)c(OC)c3)ccc2OC)cc1 | 51.8% |
| NC(=O)NC(=O)/C=C/C(=O)OCCCl | 115% |
| COc1cc2nc(N3CCC[C@@H](NC4=CC(=O)c5ccccc5C4=O)C3)nc(N)c2cc1OC | -71.2% (active) |
| O=S(=O)(c1ccccc1)n1ccc(-c2ccc3c(c2)CCO3)n1 | 82.9% |
| O=C(CNc1ccc(Cl)cc1)Nc1ccc(-c2nc3ccccc3s2)cc1 | 37.6% |
| COc1ccc(/C=C2\CCCC3=C2NC(C)=NC3c2ccc(OC)c(OC)c2)cc1OC (centres undefined) | 7.16% (active) |
| COc1cc(OC)c(C(=O)/C=C/c2ccc(C(F)(F)F)cc2)c(OC)c1 | 59.7% |
| O=C(CCl)NCCNc1nccc(Nc2ccc(S(=O)(=O)Nc3ccccn3)cc2)n1 | 2.46% (active) |
| O=C(O)c1ccc(-n2c(=O)c3ccccc3c3ccccc3c2=O)cc1 | 106% |
| Cc1nn(-c2ccc(Cl)cc2)c(=O)n1CCOc1ccccc1Cl | 89.6% |
| CC(C)(C)OC(=O)N[C@@H](Cc1ccccc1)C(=O)N(Cc1ccccc1)C1(C(=O)NCc2ccccc2)CCN(Cc2ccccc2)CC1 | 22.9% |
| COc1ccc(C(=O)c2cc(OC)c(OC)c(OC)c2)cc1/C=C/C(=O)c1ccc(OC)c(OC)c1 | 26.1% |
| CCCCNC(=O)NS(=O)(=O)c1ccc(N2N=C(c3ccc(C)cc3C)CC2c2ccc(OC)cc2)cc1 (centres undefined) | 85.4% |

Tested on: RXF 393 renal
Assay: as above
Conditions: 10 µM unless noted

| SMILES | growth |
| --- | --- |
| C[C@]12CC[C@@H]3c4cc(O)c(O)cc4CC[C@H]3[C@@H]1CC[C@@H]2O | 28.7% |
| CCCOC(=O)C1(O)CCCC1 | 103% |
| COC1=CC(c2ccc[nH]2)=N/C1=C\c1[nH]c(C)c(C(=O)CCCCC(=O)NCc2ccccc2)c1C | -72.3% (active) |
| O=C(NNC(=S)Nc1ccccc1)c1ccccn1 | 35.4% |
| COc1cc(NC(=O)CCl)ccc(=O)c1 | 84.7% |
| COc1ccc(S(=O)(=O)N2CCN(c3cc4c(cc3F)c(=O)c(C(=O)O)cn4C3CC3)CC2)c(OC)c1 | 102% |
| COc1ccc(Cn2cc(COc3cc(/C=C/C(=O)c4cc(OC)c(OC)c(OC)c4)ccc3OC)nn2)cc1 | 90.3% |
| COc1cc(C(=O)OCCCCCCCCCCC[P+](c2ccccc2)(c2ccccc2)c2ccccc2)ccc1O | -53.4% (active) |
| CC(C(=O)n1cc(-c2ccccc2)c(-c2ccccc2)c1)c1ccccc1 (centres undefined) | 112% |
| C=CCOc1cccc(/C=C/C(=O)c2sc(Nc3cccnc3)nc2C)c1 | 83.5% |
| O=C(CCCn1c(=O)c2sc3ccccc3c2n2nnc(-c3ccccc3)c12)NCCc1cnc[nH]1 | -46.2% (active) |
| CCC1CCc2nc3sc(C(=O)Nc4cccc(C)c4)c(N)c3cc2C1 (centres undefined) | 83.9% |
| Cc1cccc(NC(=O)c2sc3nc4c(cc3c2N)CCCC4)c1 | 63.8% |
| COc1ccc(-c2cn[nH]c2-c2cc(OC)c3c(c2)OCCO3)cc1 | -14% (active) |
| CC(C)C[C@H](NC(=O)Cn1ccc(NCc2ccccc2)cc1=O)B(O)O | -51.7% (active) |
| CC[C@H](C)[C@H]1NC(=O)[C@@H](N[C@](C)(O)[C@@H](N)CC(C)C)[C@@H](C)OC(=O)[C@H](Cc2ccc(OC)cc2)N(C)C(=O)[C@@H]2CCCN2C(=O)[C@H](CC(C)C)NC(=O)[C@@H](C)C(=O)[C@H](C(C)C)OC(=O)C[C@@H]1O | -33.1% (active) |
| CCNC(=O)C1CCCN1C(=O)C(CCCN=C(N)N)NC(=O)C(CC(C)C)NC(=O)C(CC(C)C)NC(=O)C(Cc1ccc(O)cc1)NC(=O)C(CO)NC(=O)C(Cc1c[nH]c2ccccc12)NC(=O)C(Cc1cnc[nH]1)NC(=O)C1CCC(=O)N1 (centres undefined) | 28.4% |
| COC(=O)c1cc(-c2cccs2)c(C#N)c(N)c1C#N | 108% |
| O=C1N=C(c2c(-c3[nH]c(=O)c4ccc(Br)cc4c3O)c(O)c3ccccc3c2O)C(=O)c2cc(Br)ccc21 | -76.1% (active) |

| SMILES | growth |
| --- | --- |
| CC[C@]1(O)C[C@@H]2CN(Cc3c([nH]c4ccccc34)[C@@](C(=O)OC)(c3cc4c(cc3OC)N(C)[C@H]3[C@@](O)(C(=O)OC)[C@H](OC(C)=O)[C@]5(CC)[C@@H]6C[C@@H]6CN6CC[C@]43[C@@H]65)C2)C1 | 15.2% |
| CCOC(=O)[C@H](CSSc1ncnc2cc[nH]c12)NC(=O)[C@@H](C)c1ccc2cc(OC)ccc2c1 | 57.9% |
| Cc1nc(Nc2cccnc2)sc1C(=O)/C=C/c1ccc(F)cc1 | 18.1% |
| COc1ccc(C2=CC(c3ccc(Oc4ccnc5cc(Cl)ccc45)c(OC)c3)c3c(nc(OC)[nH]c3=O)N2)cc1 (centres undefined) | 78% |
| COc1ccccc1CNCCCN1C(=O)c2ccc3c4c(ccc(c24)C1=O)C(=O)N(CCCNCCCCNCCCCN)C3=O | 22.6% |
| Cc1cc(C)c(S(=O)(=O)N2CCN(c3cc4c(cc3F)c(=O)c(C(=O)O)cn4C3CC3)CC2)c(C)c1 | 51.3% |
| COc1ccc(C(=O)/C=C/c2cc(C(=O)c3cc(OC)c(OC)c(OC)c3)ccc2OC)cc1 | 73% |
| NC(=O)NC(=O)/C=C/C(=O)OCCCl | 105% |
| COc1cc2nc(N3CCC[C@@H](NC4=CC(=O)c5ccccc5C4=O)C3)nc(N)c2cc1OC | -76.3% (active) |
| O=S(=O)(c1ccccc1)n1ccc(-c2ccc3c(c2)CCO3)n1 | 82.9% |
| O=C(CNc1ccc(Cl)cc1)Nc1ccc(-c2nc3ccccc3s2)cc1 | 84.2% |
| COc1ccc(/C=C2\CCCC3=C2NC(C)=NC3c2ccc(OC)c(OC)c2)cc1OC (centres undefined) | -16.6% (active) |
| COc1cc(OC)c(C(=O)/C=C/c2ccc(C(F)(F)F)cc2)c(OC)c1 | 41.1% |
| O=C(CCl)NCCNc1nccc(Nc2ccc(S(=O)(=O)Nc3ccccn3)cc2)n1 | 36.9% |
| O=C(O)c1ccc(-n2c(=O)c3ccccc3c3ccccc3c2=O)cc1 | 108% |
| Cc1nn(-c2ccc(Cl)cc2)c(=O)n1CCOc1ccccc1Cl | 115% |
| CC(C)(C)OC(=O)N[C@@H](Cc1ccccc1)C(=O)N(Cc1ccccc1)C1(C(=O)NCc2ccccc2)CCN(Cc2ccccc2)CC1 | 61.9% |
| COc1ccc(C(=O)c2cc(OC)c(OC)c(OC)c2)cc1/C=C/C(=O)c1ccc(OC)c(OC)c1 | 29.3% |
| CCCCNC(=O)NS(=O)(=O)c1ccc(N2N=C(c3ccc(C)cc3C)CC2c2ccc(OC)cc2)cc1 (centres undefined) | 82.6% |
